The source of these data is PubChem BioAssay AID1315 (University of Pittsburgh Molecular Library Screening Center, 2008).

Some of the results follow. Unmarked numbers belong to inactive results. How the calls were made is not given here.

The assay can be described thus: FP signal artefacts, PKD1 kinase format – biochemical, fluorescence polarization, 140K library, artefact control for PKD1 inhibitor project (AID 1315). Conditions: PKD1 FP assay interference counter-screen, at 10 µM, active compounds read high. On the technique in general: Fluorescence polarisation rises when a labelled molecule tumbles more slowly, as on binding a larger partner.
In general, inhibition refers to the drop in the measured response relative to a control, in per cent. `COc1ccc(Nc2cc(C)nc(-n3nc(C)cc3C)n2)cc1`: the inhibition is -21.9%.
For the compound `COc1ccccc1C(=O)NN1C(=O)C2C3C=CC(O3)C2C1=O` (stereo not drawn), the inhibition is -4.38%.
On to `Cc1ccc(NC(=O)C2CCCN(S(=O)(=O)c3c(C)noc3C)C2)c(C)c1` (stereo not drawn), for which the inhibition was -13.6%.
